Measured values reported in PubChem BioAssay.
Records with an inconclusive call do not appear. Activity calls are given as the source filed them. Unless noted, cut-off not given; nearly all actives show AC50 up to about 30 µM. Where a SMILES comes first, the peptide text is derived from it. [ ]: non-standard residue; d: D form. The star is where a group is joined. Sta = CC(C)C[C@H](N)[C@@H](O)CC(=O)O; Isovaleryl = CC(C)CC(=O)*

Key:
[1] = growth inhibition of DIPG glioma cells, dose response, cell-based, SU-DIPG-IV, MIPE4.0, CellTiter-Glo, qHTS (AID 1347063); conditions: SU-DIPG-IV viability, CellTiter-Glo ATP luminescence;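 further: compound exposure lasted 48 hours before the viability readout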
[2] = viability loss in pontine glioma line – cell-based, SU-DIPG-XXV, MIPE5.0, CellTiter-Glo, qHTS, dose response (AID 1347065; cut-off not given, nearly all actives have AC50 up to about 26 µM;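 further: cells exposed to compound for 48 hours before ATP readout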); conditions: CellTiter-Glo ATP luminescence
[3] = SU-DIPG-VI glioma cell viability, MIPE4.0 library, CellTiter-Glo luminescence, qHTS (AID 1347066); conditions: CellTiter-Glo ATP luminescence;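 further: cells exposed to compound for 48 hours before readout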
[4] = JHH-DIPG-1 glioma cell viability, MIPE5.0 library, CellTiter-Glo luminescence, qHTS (AID 1347067; cut-off not given, nearly all actives have AC50 up to about 26 µM;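 further: cells exposed to compound for 48 hours before readout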); conditions: JHH-DIPG-1 glioma viability, CellTiter-Glo ATP luminescence
[5] = growth inhibition of DIPG glioma cells, dose response, cell-based, SU-DIPG-XIII, MIPE5.0, CellTiter-Glo, qHTS (AID 1347064; cut-off not given, nearly all actives have AC50 up to about 23 µM;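 on AC50: cells exposed to compound for 48 hours before the viability read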); conditions: SU-DIPG-XIII viability, CellTiter-Glo ATP luminescence
[6] = test system: Hepatitis C virus NS3 helicase; experiment: HCV NS3 helicase inhibitors, primary screen, biochemical, fluorescence polarization, LOPAC1280 library (AID 687035; in the data active means inhibition above about 37%); conditions: Purified HCV NS3 helicase, Cy5-dT15 ssDNA binding fluorescence polarization; stronger effect = higher value; concentration not given here
[7] = Cy5 fluorescence quenching or enhancement artefacts, artefact control for HCV NS3 helicase inhibitor project, biochemical, LOPAC1280 (AID 687037; call rule not given here); conditions: Cy5-DNA-NS3h complex fluorescence interference counterscreen
[8] = phospholipid biosynthesis inhibitors in animal cells, primary screen, cell-based, LOPAC library, screen 4 (AID 1347384; call rule not given here); conditions: phospholipid biosynthesis inhibition screen, at 10 µM
[9] = modifiers of HSF1 nuclear foci, imaging, Selleck Cancer Library (AID 1347162; in the data active means plate-normalised HSF1 focus index below about 0.46); conditions: human cells, at 10 µM; SSMD: measured here: HSF1 foci SSMD mean; cell count: measured here: cell number; plate-normalised HSF1 focus index: stronger effect = lower value
[10] = hESC survival regulators, cell-based (AID 493140; call rule not given here;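 further: cells exposed to compounds for four days before counting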); conditions: human embryonic stem cell survival screen; stronger effect = higher value
[11] = circadian clock period modulators, cell-based, LOPAC library, luminescence reporter (AID 2774; call rule not given here;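 further: values are relative to mean of DMSO wells on each plate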); conditions: circadian reporter cells, at 7 µM, actives lie on both sides
[12] = target: Mitogen-activated protein kinase 7 (Homo sapiens) (UniProt Q13164); experiment: ERK5 transactivation activators in reporter cells, primary screen, cell-based, HTS (AID 1508626;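 active means luciferase signal above three times the same-plate solvent-only control wells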;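 further: luciferase driven by Gal4-ERK5 fusion binding five Gal4 sites before minimal TATA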); conditions: HeLa Gal4-ERK5 transactivation, 18 h, at 5 µM, stronger effect = higher value
Chain of Mitogen-activated protein kinase 7 (Homo sapiens) (Q13164 whole entry, looked up, the tested form may be a part): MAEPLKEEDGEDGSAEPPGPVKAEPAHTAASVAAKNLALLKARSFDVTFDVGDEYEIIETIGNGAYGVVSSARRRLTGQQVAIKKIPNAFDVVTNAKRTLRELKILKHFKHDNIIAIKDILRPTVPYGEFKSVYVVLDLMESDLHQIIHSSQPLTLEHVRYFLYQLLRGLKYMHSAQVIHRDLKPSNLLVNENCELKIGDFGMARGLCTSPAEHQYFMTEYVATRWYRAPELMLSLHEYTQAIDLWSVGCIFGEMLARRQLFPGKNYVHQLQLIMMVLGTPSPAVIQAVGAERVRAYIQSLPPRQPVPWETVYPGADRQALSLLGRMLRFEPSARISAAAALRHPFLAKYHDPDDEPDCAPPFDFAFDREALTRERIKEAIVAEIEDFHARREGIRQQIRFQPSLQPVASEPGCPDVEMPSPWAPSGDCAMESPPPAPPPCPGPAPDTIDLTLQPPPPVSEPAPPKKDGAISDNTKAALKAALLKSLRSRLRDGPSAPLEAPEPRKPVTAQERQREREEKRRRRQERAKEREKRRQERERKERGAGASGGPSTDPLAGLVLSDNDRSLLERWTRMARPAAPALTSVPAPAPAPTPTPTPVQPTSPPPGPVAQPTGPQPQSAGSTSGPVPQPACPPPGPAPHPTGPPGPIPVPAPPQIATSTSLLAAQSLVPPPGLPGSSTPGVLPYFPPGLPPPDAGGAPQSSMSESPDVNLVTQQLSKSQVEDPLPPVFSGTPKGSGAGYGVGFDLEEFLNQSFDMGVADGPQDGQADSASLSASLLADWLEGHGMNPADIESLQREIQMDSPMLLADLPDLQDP

O=C(O)C(=O)Nc1cccc(-c2nn[nH]n2)c1
inactive: outcome [1] | outcome [2] | outcome [3] | outcome [4]

Cc1oc(=O)oc1CN1CCN(c2cc3c(cc2F)c(=O)c(C(=O)O)c2n3C(C)S2)CC1 (stereo not given)
inactive: outcome [1] | outcome [5] | outcome [2] | outcome [3] | outcome [4]

CCC(C)(Oc1ccc(C2(c3ccc(OC(C)(CC)C(=O)O)cc3)CCCCC2)cc1)C(=O)O (stereo not given)
inactive: outcome [1] | outcome [5] | outcome [2] | outcome [3] | outcome [4]

O=c1[nH]c(=O)n([C@H]2C[C@H](O)[C@@H](CO)O2)cc1I
inactive: outcome [1] | outcome [3]

CC(C)OC(=O)C(C(=O)OC(C)C)=C1SC=CS1
inactive: outcome [1]

CC(=O)SC[C@@H](C)C(=O)N1CCC[C@H]1C(=O)N[C@@H](Cc1ccccc1)C(=O)O
inactive: outcome [1] | outcome [3] | outcome [4]

Nc1ccn(C[C@@H](CO)OCP(=O)(O)O)c(=O)n1
inactive: outcome [1] | outcome [5] | outcome [2] | outcome [3] | outcome [4]

CCOC(=O)[C@H](CCc1ccccc1)N[C@H]1CS[C@H](c2cccs2)CN(CC(=O)O)C1=O
inactive: outcome [5] | outcome [2] | outcome [3] | outcome [4]
active: AC50 [1] 1.87 µM

Cc1[nH]c(=O)c(C#N)cc1-c1ccc2nccn2c1
inactive: inhibition [6] -1% | fluorescence ratio (interference) [7] 1 | outcome [1] | outcome [2] | outcome [3] | outcome [4] | outcome [8]

Clc1ccc(Nc2nnc(Cc3ccncc3)c3ccccc23)cc1
active: AC50 [2] 20.9 µM | AC50 [4] 18.6 µM
inactive: outcome [5] | outcome [3] | plate-normalised HSF1 focus index [9] 1.15
2.9: SSMD [9]
7070: cell count [9]

CCN(CC)CCNC(=O)c1c(C)[nH]c(/C=C2\C(=O)Nc3ccc(F)cc32)c1C
active: AC50 [1] 9.59 µM | AC50 [5] 7.42 µM | AC50 [2] 4.17 µM | AC50 [3] 21.5 µM | AC50 [4] 3.72 µM
6750: cell count [9]
inactive: plate-normalised HSF1 focus index [9] 0.967 | outcome [8]
-0.842: SSMD [9]

O=C(NOCC1CC1)c1ccc(F)c(F)c1Nc1ccc(I)cc1Cl
active: AC50 [1] 20.9 µM | AC50 [5] 3.32 µM | AC50 [2] 2.35 µM | AC50 [3] 10.5 µM | AC50 [4] 1.86 µM

NS(=O)(=O)c1cc(Cl)c(Cl)c(S(N)(=O)=O)c1
inactive: survival [10] 2 | outcome [1] | outcome [2] | outcome [3] | outcome [4]

CC1(COc2ccc(CC3SC(=O)NC3=O)cc2)CCCCC1 (stereo not given)
inactive: survival [10] 117

CC(C)C[C@H](NC(=O)[C@H](Cc1ccccc1)NC(=O)c1cnccn1)B(O)O
inactive: plate-normalised HSF1 focus index [9] 1.14
active: AC50 [1] 0.00833 µM | AC50 [2] 0.00662 µM | AC50 [3] 0.0264 µM | AC50 [4] 0.0263 µM
7530: cell count [9]
3.94: SSMD [9]

CNC(=O)c1cc(Oc2ccc(NC(=O)Nc3ccc(Cl)c(C(F)(F)F)c3)cc2)ccn1
6960: cell count [9]
inactive: plate-normalised HSF1 focus index [9] 1.05
active: AC50 [1] 20.9 µM | AC50 [2] 10.5 µM | AC50 [3] 20.9 µM | AC50 [4] 4.17 µM
0.678: SSMD [9]

CC(C)CC(=O)N[C@H](C(=O)N[C@H](C(=O)N[C@@H](CC(C)C)[C@@H](O)CC(=O)N[C@@H](C)C(=O)N[C@@H](CC(C)C)[C@@H](O)CC(=O)O)C(C)C)C(C)C (Isovaleryl-VV[Sta]A[Sta]-OH)
inactive: outcome [1] | outcome [5] | outcome [2] | outcome [3] | outcome [4]

C[C@H]1C[C@H]2[C@@H]3CCC4=CC(=O)C=C[C@]4(C)[C@H]3C(=O)C[C@]2(C)[C@@]1(O)C(=O)CO
inactive: outcome [1] | outcome [2] | outcome [3] | outcome [4]

Nc1ccn(C2CO[C@H](CO)O2)c(=O)n1 (stereo not given in full)
inactive: outcome [1] | outcome [5] | outcome [2] | outcome [3] | outcome [4]

COC(=O)C1=C(C)NC(C)=C(C(=O)OCCCN2CCC(c3ccccc3)(c3ccccc3)CC2)C1c1cccc([N+](=O)[O-])c1 (stereo not given)
inactive: outcome [1] | outcome [3]
active: AC50 [5] 13.2 µM | AC50 [2] 8.33 µM

CCCCCCCCCCCCCCCC(=O)NCCO
inactive: period change [11] 0.19 h | survival [10] 109 | inhibition [6] -7% | fluorescence ratio (interference) [7] 1

NCCCC(N)(C(=O)O)C(F)F (stereo not given)
inactive: period change [11] -0.04 h | inhibition [6] -3% | fluorescence ratio (interference) [7] 1 | outcome [1] | outcome [5] | outcome [2] | outcome [4] | outcome [8]

NC(=O)c1ncn([C@@H]2O[C@H](CO)[C@@H](O)[C@H]2O)c1N
inactive: outcome [5] | outcome [2] | outcome [3] | outcome [4] | luciferase signal [12] 16 AU

O=C(O)c1ccc(-n2nc(-c3ccccc3O)nc2-c2ccccc2O)cc1
active: AC50 [2] 20.9 µM | AC50 [3] 23.5 µM
